High-throughput results as filed in PubChem.
VP16 counter – VP16 counterscreen qHTS for inhibitors of ROR gamma transcriptional activity | Potency, µM (titrated, usually from 53.6 µM), hits mostly inhibitors | 3.5% of 310,000 active | AID 2546, 2010 | Drosophila S2 Gal4-VP16 UAS-luciferase, luminescence, 20 h;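 note: Gal4-VP16 expression switched on by copper sulfate through the metallothionein promoter; nearly all actives have a fitted effect of over 50% in size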
Sfp PPTase inh – qHTS Assay for Inhibitors of Bacillus subtilis Sfp phosphopantetheinyl transferase (PPTase). 4'-phosphopantetheinyl transferase ffp (Bacillus subtilis), Q9F4F7. Potency, µM, actives largely listed as inhibitors. 3.5% of 310,000 active. AID 1490, 2009. Biochemical Sfp PPTase activity, qHTS;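 note: the enzyme is Sfp with the accession as filed and its product quenches rhodamine fluorescence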
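Step 1, compound plus 15 nM Sfp-PPTase, 15 min, room temperature. Step 2, add rhodamine-CoA (5 uM) and BHQ-2-YbbR (12.5 uM). Step 3, read 525/598 nm fluorescence at 0 and 30 min.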
Epigenetic derep – Quantitative High-Throughput Screen for Regulators of Epigenetic Control | murine LDR cells, GFP reporter derepression, 30 h | Potency, µM (top dose mostly 53.9 µM), usual class: activators | 0.2% of 280,000 active | AID 1865, 2009; note: nearly all actives have a fitted effect of over 60% in size
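Murine LDR cells bearing a silenced CMV-driven GFP reporter were exposed to compound for 30 h at 37 C. After PBS washes, GFP-positive cells (20-120 um objects) counted by laser-scanning microplate cytometry.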
PINK1 modulator – A Quantitative High throughput Screen to Identify Chemical Modulators of PINK1 Expression; 0.2% of 410,000 active; AID 624263, 2012; PINK1 immunofluorescence, high-content cytometry, 24 h; Potency, µM (top dose mostly 76.6 µM), hits mostly activators; active = well fitted activation curve with a large enough effect; inconclusive = small, poorly fitted or top-dose-only effect; cell line not stated here; note: nearly all actives have a fitted effect of over 65% in size
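Compound titrations (5 concentrations, 24 h) on a stable cell line; DMSO and CCCP controls. Endpoint: fixed-cell PINK1 immunofluorescence with mitochondrial, cell and nuclear markers, scanned by microplate cytometer.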
ClpP mod – qHTS Assay for Activators of ClpP. ATP-dependent Clp protease proteolytic subunit (Bacillus subtilis (strain 168)), P80244. 1.9% of 340,000 active. purified B. subtilis ClpP, FRET peptide cleavage, 20 min. AID 651965, 2013. Potency, µM (highest dose often 57.5 µM); active = well fitted falling curve with a large enough effect; inconclusive = small, poorly fitted or top-dose-only effect; inactive = no such curve, though single readings can be large or run the other way; note: the source files actives as falling curves though it sought activators and does not explain the sign; nearly all actives have a fitted effect of over 65% in size
Target sequence (P80244 whole entry, looked up): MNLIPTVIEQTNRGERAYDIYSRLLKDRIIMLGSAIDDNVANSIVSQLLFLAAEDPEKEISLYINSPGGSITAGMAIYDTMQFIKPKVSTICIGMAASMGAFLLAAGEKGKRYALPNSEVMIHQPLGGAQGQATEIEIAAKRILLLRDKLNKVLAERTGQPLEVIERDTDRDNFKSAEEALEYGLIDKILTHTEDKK
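ClpP 10 microg/mL final, pH 8 Tris/KCl buffer with BSA, glycerol, Tween-20; compound pinned in; FRET-FV substrate; RT 20 min; Ex320/Em430; ΔFRET vs ADEP 5.8 microM, DMSO, no enzyme.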
RORg inh – qHTS for inhibitors of ROR gamma transcriptional activity | Nuclear receptor ROR-gamma (Mus musculus), P51450 | Drosophila S2 Gal4-RORgamma UAS-luciferase reporter, 20 h | 5.4% of 310,000 active | Potency, µM (top dose mostly 53.6 µM), actives largely listed as inhibitors; note: nearly all actives have a fitted effect of over 60% in size
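Drosophila Schneider cells stably carrying a metallothionein-driven Gal4 DBD–ROR gamma fusion and a UAS-Photinus luciferase reporter were exposed to compound for 1 hr, then induced with copper sulfate (700 uM final) for 20 hr at ambient temperature before luminescence reading.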
Large screens that a line does not name were inactive. Only some compounds are listed: those with a hit (about 8.1% of all), similar ones and a draw of the others. Unless noted, calls come from the whole dose curve; as a rule, active = well fitted curve in the direction sought with a large enough effect; inconclusive = small, poorly fitted or top-dose-only effect, or another doubt; inactive = no such curve, though single readings can be large; an effect the other way counts as inactive or inconclusive.

CCN1CCc2c(C#N)c(N3CCCCC3)nc(N3CCOCC3)c2C1	ClpP mod 8.9µM
Cc1ccc(OCC(=O)Nc2sc3c(c2C#N)CC(C)(C)NC3(C)C)cc1	none
Cc1cccc(-n2c(C)n[nH]c2=S)c1	RORg inh 11µM (no result: PINK1 modulator)
Cc1nc2nc(NC(=O)c3ccc(F)cc3)[nH]n2c(=O)c1Cc1ccccc1	none (no result: VP16 counter, Sfp PPTase inh, RORg inh)
O=C(Cc1nc2ccccc2[nH]1)c1cccc([N+](=O)[O-])c1	Sfp PPTase inh 14µM, PINK1 modulator 14µM
CCN(CC)CCN1C(=O)c2ccccc2NC1c1ccc(Br)cc1 (stereo unspecified)	none (no result: ClpP mod)
O=C1/C(=C\c2ccccn2)SC(=S)N1Nc1ncc(C(F)(F)F)cc1Cl	VP16 counter inconclusive, Sfp PPTase inh 50µM, RORg inh 11µM
CCc1ccc(C(=O)c2cn(CC(=O)Nc3ccc(OC)c(OC)c3)c3ccc(C)cc3c2=O)cc1	Epigenetic derep inconclusive (no result: VP16 counter, Sfp PPTase inh, RORg inh)
COC(=O)c1ccc2c(=O)n(CCO)c(=S)[nH]c2c1	none
CC(C)N1CC(O)=C(c2nc3ccccc3c(=O)[nH]2)C1=N	ClpP mod 28µM
O=C1/C(=C/c2cccc(Br)c2)SC(=S)N1CCC(=O)N(CCO)c1ccccc1	none (no result: Epigenetic derep)
O=S(=O)(Nc1ccc(F)cc1F)c1ccc(Br)s1	none (no result: VP16 counter, Sfp PPTase inh, RORg inh)
Cc1ccc2oc(-c3cccc(NC(=O)C4CCCO4)c3)nc2c1 (stereo unspecified)	VP16 counter inconclusive, ClpP mod 28µM, RORg inh inconclusive
CCOC(=O)N1CCN(Cc2ccc3c(c2)CN(C(=O)c2ccc4ncccc4c2)CCO3)CC1	none (no result: VP16 counter, Sfp PPTase inh, Epigenetic derep, ClpP mod, RORg inh)
COc1ccc(-c2cc(C(F)(F)F)n3nc(C(=O)Nc4cccc(Cl)c4Cl)cc3n2)cc1OC	none (no result: VP16 counter, Sfp PPTase inh, RORg inh)
O=C1/C(=C/c2ccccn2)SC(=S)N1Nc1ncc(C(F)(F)F)cc1Cl	none (no result: VP16 counter, Sfp PPTase inh, Epigenetic derep, ClpP mod, RORg inh)
COc1ccc(N2CC(C(=O)Nc3nnc(SCC(=O)c4ccccc4)s3)CC2=O)cc1 (stereo unspecified)	Sfp PPTase inh 28.2µM
Cc1c(-c2ccccn2)c(=O)[nH]n1-c1ccc(F)cc1	VP16 counter inconclusive, RORg inh 6.3µM (no result: ClpP mod)
O=C(NCCCN1CCCC1=O)c1cc(S(=O)(=O)N2CCN(c3ccccc3)CC2)ccc1Cl	ClpP mod 28µM (no result: VP16 counter, Sfp PPTase inh, Epigenetic derep, RORg inh)
CCn1c(CCNC(=O)c2ccc(C)cc2)n[nH]c1=S	none
Cc1cccc(N2CCN(C(=O)c3ccc(NC(=O)CC4SC(N5CCCC5)=NC4=O)cc3)CC2)c1C (stereo unspecified)	none (no result: VP16 counter, Sfp PPTase inh, Epigenetic derep, RORg inh)
COC(=O)c1nn(-c2ccc3c(c2)OCO3)cc1O	ClpP mod 31.6µM
Cc1ccnc2ccc(F)cc12	none (no result: VP16 counter, Sfp PPTase inh, Epigenetic derep, RORg inh)
Cn1c(=O)c(C(=O)NNC(=O)c2ccccc2Cl)c(O)c2ccccc21	VP16 counter inconclusive, RORg inh 11.2µM (no result: Epigenetic derep, ClpP mod)
CN(C)c1ccc(/C=C/c2ccnc3cc(Cl)cc(Cl)c23)cc1	none (no result: VP16 counter, Sfp PPTase inh, Epigenetic derep, RORg inh)
O=C(NN=C1C2CC3CC(C2)CC1C3)c1ccccc1O	RORg inh 13µM
c1csc(-c2ccc(N3CCOCC3)nn2)c1	VP16 counter 11µM, ClpP mod inconclusive, RORg inh inconclusive (no result: Epigenetic derep)
COc1cccc(C2=CC(c3cccc(OC)c3OC)n3nnnc3N2)c1 (stereo unspecified)	Sfp PPTase inh inconclusive, RORg inh 3.2µM
O=C(COc1ccccc1)Nc1ncccn1	none
CC1CC=CC2C1C(=O)N(Cc1ccccc1)C2c1ccc2ccccc2c1Br (stereo unspecified)	VP16 counter 22µM, Sfp PPTase inh inconclusive, RORg inh inconclusive (no result: Epigenetic derep, PINK1 modulator, ClpP mod)
C[C@H]1[C@@H](OC(=O)CCC(=O)O)OC2OC3(C)CC[C@H]4[C@H](C)CC[C@@H]1[C@@]24OO3 (stereo partly specified)	none (no result: Epigenetic derep, PINK1 modulator, ClpP mod)
O=C(O)c1cccc(NC(=O)c2ccc3c(c2)C(=O)N(CC2CCCO2)C3=O)c1 (stereo unspecified)	RORg inh 0.56µM (no result: PINK1 modulator)
c1ccc2c(c1)SCc1nnc(-c3ccncc3)n1-2	none
